According to PubChem BioAssay AID1159580 (chemical genetic matrix, 2015):
The whole screen tested about 5,500 compounds, of which about 2,000 (36%) were called active. About 18% were inconclusive and are not listed. No stated cut-off is given here; in the data, active means normalized growth mostly below about 0.91 (no sharp cut-off); inconclusive means no clear call, values can overlap the other calls; inactive means mostly above about 0.92. The list shows a part of the results.

Assay: chemical genetic growth profiling, strain panel (AID 1159580);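 further: tested at 20 µM; growth read once vehicle control cultures reached saturation at 30 °C; 1 = growth at the plate median or of vehicle wells; lower values mean less growth of the strain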
Conditions: growth OD

Measured: normalized growth

O=C(/C=C/C=C/c1ccc2c(c1)OCO2)N1CCCCC1
inactive: S. cerevisiae deletion strains, locus YJR075W, strain HOC1, active compounds read low 0.9 | S. cerevisiae deletion strains, locus YKL009W, strain mrt4, active compounds read low 0.886 | S. cerevisiae deletion strains, locus YKL068W, active compounds read low 0.966 | S. cerevisiae deletion strains, locus YKL085W, strain MDH1 (second series), active compounds read low 0.953 | S. cerevisiae deletion strains, locus YKL085W, strain MDH1, active compounds read low 0.953 | S. cerevisiae deletion strains, locus YKL160W, strain elf1, active compounds read low 0.919 | S. cerevisiae deletion strains, locus YKL190W, strain CNB1, active compounds read low 0.974 | S. cerevisiae deletion strains, locus YKR026C, strain gcn3, active compounds read low 0.992 | S. cerevisiae deletion strains, locus YKR091W, strain srl3, active compounds read low 0.977 | S. cerevisiae deletion strains, locus YLL001W, strain dnm1, active compounds read low 0.935 | S. cerevisiae deletion strains, locus YLL026W, active compounds read low 0.956 | S. cerevisiae deletion strains, locus YLL041C, strain sdh2, active compounds read low 0.964 | S. cerevisiae deletion strains, locus YLR027C, strain aat2, active compounds read low 0.945 | S. cerevisiae deletion strains, locus YLR039C, strain RIC1, active compounds read low 0.72 | S. cerevisiae deletion strains, locus YLR058C, strain SHM2, active compounds read low 0.968 | S. cerevisiae deletion strains, locus YLR102C, strain apc9, active compounds read low 0.94 | S. cerevisiae deletion strains, locus YLR113W, strain HOG1, active compounds read low 0.973 | S. cerevisiae deletion strains, locus YLR258W, strain gsy2, active compounds read low 0.92 | S. cerevisiae deletion strains, locus YLR262C, strain YPT6, active compounds read low 0.785 | S. cerevisiae deletion strains, locus YLR330W, strain CHS5, active compounds read low 0.969 | S. cerevisiae deletion strains, locus YLR357W, strain rsc2, active compounds read low 1.08 | S. cerevisiae deletion strains, locus YLR370C, strain arc18, active compounds read low 0.952 | S. cerevisiae deletion strains, locus YLR371W, strain rom2, active compounds read low 0.959 | S. cerevisiae deletion strains, locus YLR384C, strain iki3, active compounds read low 0.976 | S. cerevisiae deletion strains, locus YML016C, strain PPZ1, active compounds read low 0.961 | S. cerevisiae deletion strains, locus YML032C, strain rad52, active compounds read low 0.914 | S. cerevisiae deletion strains, locus YML120C, strain ndi1, active compounds read low 0.932 | S. cerevisiae deletion strains, locus YML124C, strain tub3, active compounds read low 0.945 | S. cerevisiae deletion strains, locus YMR058W, strain fet3, active compounds read low 0.93 | S. cerevisiae deletion strains, locus YMR078C, strain ctf18, active compounds read low 0.932 | S. cerevisiae deletion strains, locus YMR125W, strain sto1, active compounds read low 0.961 | S. cerevisiae deletion strains, locus YMR129W, active compounds read low 0.959 | S. cerevisiae deletion strains, locus YMR205C, strain PFK2, active compounds read low 0.892 | S. cerevisiae deletion strains, locus YMR223W, strain ubp8, active compounds read low 0.91 | S. cerevisiae deletion strains, locus YMR231W, strain pep5, active compounds read low 0.99 | S. cerevisiae deletion strains, locus YMR263W, strain SAP30, active compounds read low 0.921 | S. cerevisiae deletion strains, locus YMR307W, strain GAS1, active compounds read low 0.621 | S. cerevisiae deletion strains, locus YNL067W, strain RPL9B, active compounds read low 0.907 | S. cerevisiae deletion strains, locus YNL128W, strain TEP1, active compounds read low 0.991 | S. cerevisiae deletion strains, locus YNL153C, strain GIM3, active compounds read low 0.953 | S. cerevisiae deletion strains, locus YNL183C, strain NPR1, active compounds read low 0.95 | S. cerevisiae deletion strains, locus YNL209W, strain ssb2, active compounds read low 0.949 | S. cerevisiae deletion strains, locus YNL233W, strain BNI4, active compounds read low 0.89 | S. cerevisiae deletion strains, locus YNL248C, strain rpa49, active compounds read low 0.94 | S. cerevisiae deletion strains, locus YNL250W, strain rad50, active compounds read low 0.95 | S. cerevisiae deletion strains, locus YNL271C, strain bni1, active compounds read low 0.933 | S. cerevisiae deletion strains, locus YNL298W, strain CLA4, active compounds read low 0.92 | S. cerevisiae deletion strains, locus YNL322C, strain KRE1 (second series), active compounds read low 0.965 | S. cerevisiae deletion strains, locus YNL322C, strain KRE1, active compounds read low 0.981 | S. cerevisiae deletion strains, locus YNR049C, strain mso1, active compounds read low 0.977 | S. cerevisiae deletion strains, locus YNR052C, strain pop2, active compounds read low 0.963 | S. cerevisiae deletion strains, locus YOL006C, strain TOP1, active compounds read low 0.598 | S. cerevisiae deletion strains, locus YOL012C, strain htz1 1.13 | S. cerevisiae deletion strains, locus YOL147C, strain pex11, active compounds read low 0.951 | S. cerevisiae deletion strains, locus YOR001W, strain rrp6, active compounds read low 0.956 | S. cerevisiae deletion strains, locus YOR061W, strain CKA2, active compounds read low 0.979 | S. cerevisiae deletion strains, locus YOR069W, strain VPS5, active compounds read low 0.98 | S. cerevisiae deletion strains, locus YOR070C, strain gyp1, active compounds read low 0.935 | S. cerevisiae deletion strains, locus YOR080W, strain dia2, active compounds read low 0.996 | S. cerevisiae deletion strains, locus YOR083W, strain WHI5, active compounds read low 0.909 | S. cerevisiae deletion strains, locus YOR106W, strain vam3, active compounds read low 0.925 | S. cerevisiae deletion strains, locus YOR136W, strain idh2, active compounds read low 0.964 | S. cerevisiae deletion strains, locus YOR144C, strain elg1, active compounds read low 0.948 | S. cerevisiae deletion strains, locus YOR231W, strain MKK1, active compounds read low 0.982 | S. cerevisiae deletion strains, locus YOR265W, strain rbl2, active compounds read low 0.961 | S. cerevisiae deletion strains, locus YOR290C, strain snf2, active compounds read low 0.929 | S. cerevisiae deletion strains, locus YOR316C, strain cot1, active compounds read low 0.946 | S. cerevisiae deletion strains, locus YPL055C, strain LGE1, active compounds read low 0.827 | S. cerevisiae deletion strains, locus YPL078C, strain atp4, active compounds read low 0.914 | S. cerevisiae deletion strains, locus YPL106C, strain sse1, active compounds read low 0.92 | S. cerevisiae deletion strains, locus YPL240C, strain hsp82, active compounds read low 0.946 | S. cerevisiae deletion strains, locus YPL241C, strain CIN2, active compounds read low 0.969 | S. cerevisiae deletion strains, locus YPL256C, strain CLN2, active compounds read low 0.914 | S. cerevisiae deletion strains, locus YPR119W, strain clb2, active compounds read low 0.936 | S. cerevisiae deletion strains, locus YPR141C, strain kar3, active compounds read low 0.946 | S. cerevisiae deletion strains, locus YPR167C, strain met16, active compounds read low 0.948 | S. cerevisiae deletion strains, strain wtn01, active compounds read low 0.9 | S. cerevisiae strains, strain wild type, active compounds read low 0.948
active: S. cerevisiae deletion strains, locus YKR001C, strain vps1, active compounds read low 0.796 | S. cerevisiae deletion strains, locus YLR221C, strain rsa3, active compounds read low 0.9 | S. cerevisiae deletion strains, locus YLR262C, strain YPT6 (second series), active compounds read low 0.71 | S. cerevisiae deletion strains, locus YLR268W, strain sec22, active compounds read low 0.807 | S. cerevisiae deletion strains, locus YLR320W, strain mms22, active compounds read low 0.808 | S. cerevisiae deletion strains, locus YLR342W, strain FKS1 (second series), active compounds read low 0.781 | S. cerevisiae deletion strains, locus YLR342W, strain FKS1, active compounds read low 0.851 | S. cerevisiae deletion strains, locus YLR418C, strain cdc73, active compounds read low 0.701 | S. cerevisiae deletion strains, locus YNL071W, strain lat1, active compounds read low 0.674 | S. cerevisiae deletion strains, locus YNL307C, strain MCK1, active compounds read low 0.729 | S. cerevisiae deletion strains, locus YOR184W, strain ser1, active compounds read low 0.753 | S. cerevisiae deletion strains, locus YOR270C, strain vph1, active compounds read low 0.633 | S. cerevisiae deletion strains, locus YPL051W, strain arl3, active compounds read low 0.896 | S. cerevisiae deletion strains, locus YPR163C, strain tif3, active compounds read low 0.856
